The values that follow come from PubChem BioAssay AID489028 (Sanford-Burnham Center for Chemical Genomics, 2010).

The structures appear in SMILES notation. The campaign covered roughly 10,000 compounds. About 5,600 (56%) were called active. The set was probably picked from earlier hits. A selection follows. Unmarked numbers belong to inactive results. No stated cut-off is given here; in the data, active means inhibition above about 40%; inactive means the rest.

What is called inhibition is the change of the read-out against control, counted positive when it falls.

The target of the assay is Protein Mdm4 (Homo sapiens) + E3 ubiquitin-protein ligase Mdm2 (Homo sapiens) (UniProt O15151+Q00987). As to the kind of experiment: inhibition of human Mdm2/MdmX pairing – luminescence, single concentration, confirmation (AID 489028). The settings on record: Mdm2-MdmX binding, luminescent assay; at 8 µM; active compounds read high.
Protein Mdm4 (Homo sapiens) + E3 ubiquitin-protein ligase Mdm2 (Homo sapiens), sequence (O15151 whole entry, looked up): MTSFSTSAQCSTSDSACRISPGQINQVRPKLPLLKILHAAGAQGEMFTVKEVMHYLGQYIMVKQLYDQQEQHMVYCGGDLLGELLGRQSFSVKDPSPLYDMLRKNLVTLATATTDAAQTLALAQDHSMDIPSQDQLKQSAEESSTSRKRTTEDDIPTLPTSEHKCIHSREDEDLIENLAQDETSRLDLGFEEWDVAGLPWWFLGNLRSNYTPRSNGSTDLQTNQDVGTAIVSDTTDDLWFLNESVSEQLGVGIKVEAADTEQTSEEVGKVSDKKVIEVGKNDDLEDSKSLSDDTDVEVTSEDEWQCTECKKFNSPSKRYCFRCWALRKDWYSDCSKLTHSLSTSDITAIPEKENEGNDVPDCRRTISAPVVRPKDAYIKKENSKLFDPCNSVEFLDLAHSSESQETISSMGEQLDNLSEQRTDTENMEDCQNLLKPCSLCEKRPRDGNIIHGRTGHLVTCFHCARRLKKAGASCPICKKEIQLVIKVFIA
Protein Mdm4 (Homo sapiens) + E3 ubiquitin-protein ligase Mdm2 (Homo sapiens), sequence (Q00987 whole entry, looked up): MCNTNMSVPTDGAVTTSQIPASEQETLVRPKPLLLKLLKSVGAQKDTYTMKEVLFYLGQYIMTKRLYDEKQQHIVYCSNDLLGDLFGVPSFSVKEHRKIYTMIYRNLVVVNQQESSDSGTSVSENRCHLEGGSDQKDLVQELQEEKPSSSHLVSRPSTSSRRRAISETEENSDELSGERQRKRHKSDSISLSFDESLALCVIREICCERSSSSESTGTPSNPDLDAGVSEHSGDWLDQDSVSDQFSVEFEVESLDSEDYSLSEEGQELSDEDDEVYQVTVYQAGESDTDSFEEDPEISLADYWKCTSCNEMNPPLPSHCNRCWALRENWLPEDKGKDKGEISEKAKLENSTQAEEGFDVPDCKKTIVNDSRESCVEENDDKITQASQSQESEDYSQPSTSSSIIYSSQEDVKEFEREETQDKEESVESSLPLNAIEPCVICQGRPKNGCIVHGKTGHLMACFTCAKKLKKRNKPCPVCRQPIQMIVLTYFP
Regarding `O=C(CSc1cccc2cccnc12)N/N=C/c1cccnc1`, the inhibition is 45% (active).

Consider `Cc1cccc(-n2c(C)cc(/C=N\NC(=O)c3cccs3)c2C)c1`, for which the inhibition is 40.1% (active).

As to `CC(C)=CCCC1(C)C=Cc2c(ccc3c2[nH]c2cc(O)c(C)cc23)O1` (stereo not given), the inhibition was 20.9%.

In the case of `OCCNc1nc(Nc2ccc(Cl)c(Cl)c2)nc2ccccc12`, the inhibition is 69.5% (active).

`FC(F)(F)c1ccc(CN2C[C@@H]3C(c4ccccc4)C4(c5ccccc5)CC3(C4)[C@H]2c2ccccc2)cc1` (stereo not given in full): the inhibition was 94.5% (active).

As for `COc1cccc2sc(NNC(=O)c3nc4ccccc4s3)nc12`, the inhibition was 45.7% (active).

`Cn1c(=O)n(C)c2cc(C(=O)Nc3ccc(Br)cc3)ccc21`: the inhibition was 35.1%.

Regarding `Cc1ccc(C2CC(=O)NC(SCC(=O)OCc3ccccc3)=C2C#N)o1` (stereo not given), the inhibition was 44.5% (active).

For the compound `CCOC(=O)/C=c1\s/c(=C\c2ccc(C#N)cc2)c(=O)n1CC(=O)Nc1cccc(C)c1C`, the inhibition is 8.85%.

Turning to `CCN(CCCNC(=O)CSc1cc(=O)n(C)c2cc(Cl)ccc12)Cc1ccccc1`, the inhibition is 19.6%.

`COc1ccc(-c2cc(C3CCN(c4ncccc4[N+](=O)[O-])CC3)[nH]n2)cc1`: the inhibition was 24.6%.

Take `O=[N+]([O-])c1c(NCCO)cc(Sc2nc3ccccc3s2)c2nonc12`: the inhibition is 96.7% (active).

In the case of `O=C1CN(c2nc(-c3ccccc3)c3cc(Br)ccc3n2)c2ccccc2N1`, the inhibition was 16.2%.

As to `COC(=O)c1sc(-c2ccc(C(C)(C)C)cc2)cc1NC(=O)/C=C/C(=O)O`, the inhibition was 52.6% (active).

With `c1ccc2c(c1)CSc1sccc1C2=C1CCNCC1`, the inhibition is 72.3% (active).

Regarding `C=CCn1c(C)cc(C(=O)CN2C(=O)c3ccccc3C2=O)c1C`, the inhibition is 68% (active).

Turning to `CCOc1cc(N2CCOCC2)c(OCC)cc1NC(=O)COc1cccc2cccnc12`, the inhibition is 80.8% (active).

For the compound `N=c1n(CCc2ccccc2)c2ccccc2n1Cc1ccccc1F`, the inhibition was 52.5% (active).

As to `COc1ccc(-c2cn[nH]c2-c2ccc(OC)cc2)cc1`, the inhibition was 63% (active).

For `CN(C)CCCn1c(=O)n(Cc2ccccc2)c(=O)c2c3c(sc21)CCCCC3`, the inhibition was 37.5%.

Take `Cc1cc(CNC(=O)c2cccc([N+](=O)[O-])c2)c2ccccc2n1`: the inhibition was 58.7% (active).

Consider `COc1cccc(CNC(=O)c2nnn(CC(=O)Nc3cc(Cl)ccc3C)c2N)c1`, for which the inhibition was 62.3% (active).

Take `COc1ccc(OC)c(Nc2nc(-c3ccc(O)c(O)c3)cs2)c1`: the inhibition was 38.4%.

Regarding `CCOC(=O)CC1C(=O)NCCN1c1nc2c(C)cccn2c(=O)c1/C=C1\SC(=S)N(C(C)CC)C1=O` (stereo not given), the inhibition is 61.7% (active).

As to `COc1ccccc1-n1nnnc1S(=O)(=O)Cc1ccc(Cl)cc1`, the inhibition was 74.9% (active).

As to `CC(C)Cc1nc(Nc2ccc(S(=O)(=O)N3CCCC3)cc2)c2nnn(Cc3ccccc3)c2n1`, the inhibition was 36.1%.

Turning to `O=C(Nc1ccc2ccccc2c1)Nc1ccc2snnc2c1`, the inhibition was 47.5% (active).

`COc1ccc(CNC(=O)C(c2ccc(O)cc2)N(Cc2ccco2)C(=O)c2snc(C(N)=O)c2N)cc1` (stereo not given): the inhibition is 45% (active).

Consider `O=C(c1[nH]ncc1-c1ccc(Cl)cc1)C1CO1` (stereo not given), for which the inhibition is 45.3% (active).

As for `Cc1ccc(Oc2nc(-c3ccccn3)nc3ccccc23)cc1`, the inhibition was 3.9%.

Regarding `CCCCNC(=O)C(C)N(CCN(C)C)C(=O)CCCCCN1C(=O)NC(c2ccc(Cl)cc2)C(C(=O)OCc2ccccc2)=C1C` (stereo not given), the inhibition is 49.5% (active).

Turning to `COC(=O)C1=C(Nc2ccc(C)cc2)C=C(C)C(C(=O)OC)C1c1ccc(F)cc1` (stereo not given), the inhibition was 53.5% (active).

Consider `CCOC(=O)c1cc(NC(=O)c2ccc(Cl)cc2)c(=O)oc1-c1ccccc1`, for which the inhibition is 35.2%.

As for `O=C(/C(=C/c1cccc(Cl)c1)c1nc2ccccc2[nH]1)c1ccccc1`, the inhibition was 43.5% (active).

Consider `CCN1C(=O)/C(=C\N2CCN(c3cccc(Cl)c3)CC2)SC1=S`, for which the inhibition was 45.1% (active).

In the case of `COc1ccc(C(=O)O/N=C(\N)Cc2ccc(Cl)cc2Cl)cc1OC`, the inhibition was 97.6% (active).

For the compound `O=C(COC(=O)/C=C/c1cn(-c2ccccc2)nc1-c1cccnc1)Nc1ccc(Cl)cc1Cl`, the inhibition is 18.3%.

For `CS(=O)(=O)c1ccc2nc(NC(=O)c3ccc(N4CCCC4=O)cc3)sc2c1`, the inhibition was 7.9%.

Consider `COc1ccc(C(=O)/C=C/c2cccnc2)c(OC)c1`, for which the inhibition was -4.6%.

Consider `Cc1ccc(-c2nnc(-c3ccc(NC(=O)c4cccs4)cc3)o2)cc1`, for which the inhibition is 20.9%.

For the compound `CCOc1cc(-c2cc(-c3ccc(NC(C)=O)cc3)nc(N)c2C#N)ccc1O`, the inhibition is 31.6%.

In the case of `COc1cccc(-c2nnc(NC(=O)c3ccc(S(=O)(=O)N(CC(C)C)CC(C)C)cc3)o2)c1`, the inhibition was 52.3% (active).

For `C=CCn1c(SCc2c(C)noc2C)nc2sc3c(c2c1=O)CCC(C)C3` (stereo not given), the inhibition is 57.9% (active).

Turning to `Cn1cc(/C=C/c2nc3ccccc3c(=O)n2-c2cccc([N+](=O)[O-])c2)c2ccccc21`, the inhibition was 40.4% (active).

As for `N#CC1=C(N)Oc2cc(O)ccc2C1C1CCCCC1` (stereo not given), the inhibition was 45.4% (active).

As to `COc1ccc(N=Cc2c(O)[nH]c3ccccc23)cc1OC`, the inhibition is 47% (active).

Regarding `Cc1ccnc(NC(=O)C2CCN(S(=O)(=O)c3c(C)c(C)cc(C)c3C)CC2)c1`, the inhibition was 69.8% (active).

Regarding `OCCCNc1nccc(-c2cc(Nc3cccc(Cl)c3)ncn2)n1`, the inhibition is 99.8% (active).

With `COCCCNc1nc2c(-c3cccc(C)c3)nnn2c2ccc(Cl)cc12`, the inhibition is 67% (active).

Consider `CC1(C)Cc2nc3sc4c(SCC(=O)NC(c5ccccc5)c5ccccc5)ncnc4c3cc2CO1`, for which the inhibition was 2.85%.

`Cc1[nH]c(=O)c(C(=O)/C=C/c2ccccc2)c2c1CCCC2`: the inhibition was 99.5% (active).

As for `c1ccc2c(c1)C(=NC1CCCCC1)NC2=NC1CCCCC1`, the inhibition is 53.5% (active).

On to `CC(=O)N1CCc2c(sc(NC(=O)CCS(=O)(=O)c3ccccc3)c2C#N)C1`, for which the inhibition was 45.3% (active).

In the case of `O=C1NC[C@@H](c2ccccc2)OC(=O)[C@H](Cc2ccc(F)cc2)CC/C=C/C[C@H]1CC(=O)N(CCO)Cc1ccccc1`, the inhibition is 54.5% (active).

For the compound `CCN(CC)CCC(c1cc(OC)c(OC)c(OC)c1)c1c(OC)cc(OC)c2c(-c3ccccc3)cc(=O)oc12` (stereo not given), the inhibition is 27.6%.

As for `COc1ccc(NC(=O)c2cc(-c3cc(OC)c(OC)c(OC)c3)nc3ccccc23)c(OC)c1`, the inhibition is 57% (active).

With `Cc1cc(C)cc(NC(=O)Cn2cnc3c(nnn3Cc3ccc(F)cc3)c2=O)c1`, the inhibition was 27.3%.

Take `O=C(Oc1c(-c2ccco2)oc2ccccc2c1=O)c1cccnc1`: the inhibition was 37.6%.

Take `CN(Cc1ccccc1)CC(O)COc1ccc(CNCc2cc3ccccc3s2)cc1` (stereo not given): the inhibition is 32.6%.

For the compound `COc1ccc2[nH]c(=O)c(CN(Cc3cccnc3)S(=O)(=O)c3ccccc3F)cc2c1`, the inhibition was 57.4% (active).

For the compound `CCN(CC)c1ccc(/C=N/Nc2nc(C)cc(C)n2)c(O)c1`, the inhibition was 53% (active).

In the case of `CCn1cc(CN2CCC(C(=O)Nc3cccc(-c4cccc(Cl)c4)c3)CC2)cn1`, the inhibition is 31.9%.

For `CC(C)n1cnc2c(NCc3ccccc3)cc(N[C@@H](CO)Cc3ccccc3)cc21`, the inhibition is 32.5%.

On to `CCOC(=O)c1ccc(NC(=O)c2c(NCc3ccccc3)[nH]c(=O)[nH]c2=O)cc1`, for which the inhibition is 12.4%.

For the compound `CN(NC(=O)c1ccccc1)c1nc2ccccc2nc1C(F)(F)F`, the inhibition is 51.9% (active).

For `CC(=O)Nc1ccc(S(=O)(=O)Nc2ccc(N3CCCCC3)cc2)cc1`, the inhibition was 3.05%.

With `N=c1c2c(-c3ccccc3)c(-c3ccccc3)n(Cc3ccccc3)c2ncn1CCCO`, the inhibition is 62.9% (active).

On to `Cc1c(/C=N\NC(=O)c2cc3ccccc3o2)c2ccccc2n1C`, for which the inhibition is 54.4% (active).

Turning to `COc1cc(NC(=O)c2ccccc2NS(=O)(=O)c2ccc(Cl)s2)cc(OC)c1`, the inhibition was 76.4% (active).

As for `Nc1nonc1-n1nnc(C(=O)N/N=C/c2ccccc2O)c1CN1CCCC1`, the inhibition is 33.8%.

Take `COC(=O)c1cc(NC(=O)c2nn(C)c(=O)c3ccccc23)cc(C(=O)OC)c1`: the inhibition is 3.8%.

As to `COc1ccc(CC(=O)Nc2ccc(-c3nnc(-c4ccc(C)cc4)o3)cc2)cc1`, the inhibition is 15.7%.

Regarding `CN(C)CC(O)COc1ccc(C(C)(C)c2ccc(OCC(O)CN(C)C)cc2)cc1` (stereo not given), the inhibition is 89.7% (active).

`CC(=NCC1CCCO1)c1c(O)[nH]c(=O)[nH]c1=O` (stereo not given): the inhibition was 7.4%.

In the case of `COc1ccc(C2C(C#N)=C(N)Oc3cc(N)ccc32)cc1OC` (stereo not given), the inhibition is 9.6%.

For `COc1cc(OC)c(OC)cc1/C=N/Nc1ncnc2c1[nH]c1ccc(C)cc12`, the inhibition is 27%.

`CCCCN1C(=O)/C(=C/C=C2/C=Cc3ccccc3N2CC)SC1=S`: the inhibition was 22.4%.

In the case of `Cc1nc(/N=C(\N)NC(=O)NC2CCCCC2)nc2ccccc12`, the inhibition is 43.9% (active).

As to `COc1ccc(NC(=O)/C(Cl)=C(/Cl)S(=O)Cc2ccc(C)cc2)cn1` (stereo not given), the inhibition was 99.5% (active).

For `CCCc1nc(NCc2ccc3c(c2)OCO3)c2nnn(Cc3ccccc3Cl)c2n1`, the inhibition was 62% (active).

Consider `COc1cccc(-c2sc3ccc(OC)cc3c2-c2ccc(OCCN3CCCCC3)cc2)c1`, for which the inhibition is 49.5% (active).

For `CSc1nnc(NC(=O)c2nc(S(=O)(=O)Cc3ccc(C)cc3)ncc2Cl)s1`, the inhibition is 99% (active).

Turning to `CCCC(O)(CCC)C(=O)NN(C(=O)CCl)c1cccc(C)c1`, the inhibition is 58.3% (active).

Consider `O=C(Nc1nc2ccc([N+](=O)[O-])cc2s1)c1ccc(S(=O)(=O)N2CCCc3ccccc32)cc1`, for which the inhibition was 88.2% (active).

Consider `O=C(C[C@H]1C/C=C\C[C@@H](NC(=O)OCC2c3ccccc3-c3ccccc32)C(=O)O[C@@H](c2ccccc2)CNC1=O)N[C@H](CO)Cc1ccccc1`, for which the inhibition is 28.4%.
